Measurements from article PMC4552634, “A New Set of Chemical Starting Points with Plasmodium falciparum Transmission-Blocking Potential for Antimalarial Drug Discovery” (PLoS ONE, 2015).
The campaign covered roughly 13,000 compounds. About 3,200 (25%) showed an effect of 50% or more. The list shows a part of the results.

The compounds below were run on P. falciparum stage V gametocytes. Details: 48 h, 5 µM; inhibitor.
Parameters: BacTiter-Glo ATP luminescence viability of purified stage V gametocytes in 384-well plates, per cent inhibition versus DMSO

In order of falling “% Inhibition” value:
1. CCCCCCCN1CC[C@@H](CCCc2ccnc3ccc(OC)cc23)[C@@H](CCN)C1 [TCMDC-139278]  113.6%
2. CCCCCCCN1CC[C@@H](CCCc2ccnc3ccc(OC)cc23)[C@@H](CNC)C1 [TCMDC-139875]  105.4%
3. CN(C)c1ccc(CN2CCCC(CNC(=O)c3ccc(-c4cccc(C(F)(F)F)c4)s3)C2)cc1 (stereo not shown) [TCMDC-134324]  98.4%
4. CCNc1cc(C(=O)N[C@@H](Cc2ccccc2Cl)[C@H](O)CNC(C)CCCC(C)C)cc(N2CCCCS2(=O)=O)c1 (stereo partly shown) [TCMDC-135224]  92.78%
5. CC(C)Oc1cccc(-c2ccc(C(=O)NCC3CCCN(Cc4cccc(C(F)(F)F)c4)C3)s2)c1 (stereo not shown) [TCMDC-134362]  86.43%
6. Cc1nc(C)c(-c2ccc(Oc3ccc(OC(F)(F)F)cc3)cc2)c(OC(=O)c2ccccc2)c1Cl [TCMDC-137380]  76.96%
7. CCNc1cc(C(=O)N[C@@H](Cc2ccccc2)[C@H](O)CNC(C)Cc2cccc(Cl)c2)cc(N2CCCCS2(=O)=O)c1 (stereo partly shown) [TCMDC-135412]  76.43%
8. CC(=O)Oc1c(Cl)c(C)nc(C)c1-c1ccc(Oc2ccc(Cl)cc2)cc1 [TCMDC-137381]  75.31%
9. CC(=O)Oc1c(Cl)c(C)nc(C)c1-c1ccc(Oc2ccc(OC(F)(F)F)cc2)cc1 [TCMDC-137385]  74.48%
10. COc1cccc(-c2ccc(C(=O)NCC3CCCN(Cc4cccc(C(F)(F)F)c4)C3)s2)c1 (stereo not shown) [TCMDC-134361]  72.66%
11. CC(=O)Oc1c(Br)c(C)nc(C)c1-c1ccc(Oc2ccc(OC(F)(F)F)cc2)cc1 [TCMDC-137383]  72.41%
12. COc1cc(CC2c3cc(O)c(Cl)cc3CCN2C)c(OC)cc1C (stereo not shown) [TCMDC-137434]  71.2%
13. Cc1nc(C)c(-c2ccc(Oc3ccc(OC(F)(F)F)cc3)cc2)c(OC(=O)c2ccc(CN(C)C)cc2)c1Cl [TCMDC-137382]  68.19%
14. CCCC(C)NC[C@@H](O)[C@H](Cc1ccccc1)NC(=O)c1cc(NCC)cc(N2CCCCS2(=O)=O)c1 (stereo partly shown) [TCMDC-135226]  61.06%
15. CCCC(C)NC[C@@H](O)[C@H](Cc1ccccc1)NC(=O)c1cc(C2CCCC2)cc(N2CCCCS2(=O)=O)c1 (stereo partly shown) [TCMDC-135216]  60.63%
16. COc1ccccc1-c1ccc(C(=O)NCC2CCCN(Cc3cccc(C(F)(F)F)c3)C2)s1 (stereo not shown) [TCMDC-134360]  55.62%
17. CCCCCCCCCCN1C(=O)C2C(CCCCNC(C)=O)NC3(C(=O)N(Cc4ccc(C(C)(C)C)cc4)c4ccccc43)C2C1=O (stereo not shown) [TCMDC-139772]  47.42%
18. CCCCCCCCCN1CC[C@@H](CCCc2ccnc3ccc(O)cc23)[C@@H](CC)C1 [TCMDC-131442]  46.81%
19. Cc1cccc2c(/C=C/C(=O)NC3CCC(CCN4CCc5ccc(C#N)cc5CC4)CC3)c[nH]c12 (stereo not shown) [TCMDC-139665]  43.65%
20. CCNc1cc(C(=O)N[C@@H](Cc2cccc(F)c2)[C@H](O)CNC(C)CCCC(C)C)cc(N2CCCCS2(=O)=O)c1 (stereo partly shown) [TCMDC-135307]  42.64%
21. COc1ccc(C(=O)NC2CCN(c3ccnc4cc(Cl)ccc34)C2)cc1 (stereo not shown) [TCMDC-133648]  42.46%
22. COc1ccc(Cc2cnc3nc(N)nc(N)c3c2C)cc1 [TCMDC-137704]  42.37%
23. CCCCCC(C)NC[C@@H](O)[C@H](Cc1ccccc1)NC(=O)c1cc(NCC)cc(N2CCCCS2(=O)=O)c1 (stereo partly shown) [TCMDC-135293]  40.73%
24. CCNc1cc(C(=O)N[C@@H](Cc2ccoc2)[C@H](O)CNC(C)CCCC(C)C)cc(N2CCCCS2(=O)=O)c1 (stereo partly shown) [TCMDC-135411]  37.57%
25. CC(C)NCc1ccc(-c2cccc(-c3nc4ccc(C(F)(F)F)cc4[nH]3)c2)cc1 [TCMDC-132739]  37.23%
26. O=C(N[C@@H](Cc1ccccc1)[C@H](O)CNC1CCOCC1)c1cc(C2CCCC2)cc(N2CCCCS2(=O)=O)c1 [TCMDC-134938]  31.68%
27. OC(CNc1ccnc(Nc2ccccc2)n1)c1cccc(C(F)(F)F)c1 (stereo not shown) [TCMDC-136588]  30.58%
28. CCCc1cc(OC)c(CC2c3cc(O)c(Cl)cc3CCN2C)cc1OC (stereo not shown) [TCMDC-137166]  27.65%
29. O=C(NC1CCN(Cc2cccc(C(F)(F)F)c2)CC1)c1ccc(-c2cccc(Cl)c2)s1 [TCMDC-134364]  25.17%
30. O=C(NC1CCN(Cc2cccc(C(F)(F)F)c2)CC1)c1ccc(-c2cccc(C(F)(F)F)c2)s1 [TCMDC-134363]  23.99%
31. COc1ccc2nccc([C@H](O)CN3CCC(NCc4ccc5c(c4C)OCCO5)CC3)c2n1 [TCMDC-136066]  21.32%
32. CCCc1cc(OC)c(C[C@H]2c3cc(O)c(Cl)cc3CCN2C)cc1OC [TCMDC-137779]  20.32%
33. CCNc1cc(C(=O)N[C@@H](Cc2cccc(Cl)c2)[C@H](O)CNC(C)CCCC(C)C)cc(N2CCCCS2(=O)=O)c1 (stereo partly shown) [TCMDC-135225]  15.74%
34. COc1cc(CNC[C@@H](O)[C@H](Cc2ccccc2)NC(=O)c2cc(C3CCCC3)cc(N3CCCCS3(=O)=O)c2)cc(OC)c1 [TCMDC-134561]  14.07%
35. CCNc1cc(C(=O)N[C@@H](Cc2ccccc2)[C@H](O)CNC(C)(C)Cc2cccc(Cl)c2)cc(N2CCCCS2(=O)=O)c1 [TCMDC-135309]  13.84%
36. CN(C)c1ccc(C2c3nc[nH]c3CCN2C(=O)Nc2cccc([N+](=O)[O-])c2)cc1 (stereo not shown) [TCMDC-141569]  12.33%
37. Cc1cc(Nc2ccccc2)nc(Nc2ccccc2)n1 [TCMDC-124214]  11.37%
38. CCCCCCCN1CC[C@@H](C[C@H](N)Cc2ccnc3ccc(OC)cc23)[C@@H](CC)C1 [TCMDC-139827]  11.08%
39. O=C(Nc1cccc(-c2ccc(-c3nc4ccc(F)cc4[nH]3)cc2)c1)c1cccnc1 [TCMDC-136923]  8.252%
40. CCc1nc(N)nc(N)c1-c1ccc(C(C)(C)C)cc1 [TCMDC-137367]  5.64%
41. COc1ccccc1CN1CCC(NC(=O)c2ccc(-c3cccc(C(F)(F)F)c3)s2)CC1 [TCMDC-134355]  4.957%
42. Cn1c(NC(=O)CCCCCNC(=O)c2ccc(O)c(-c3ccc(Cl)c(Cl)c3)c2)nc2ccccc21 [TCMDC-140880]  4.339%
43. Cc1c(C)n(C2CCCCC2)c2ncnc(OC3CCN(CC(=O)N4CCCC4)CC3)c12 [TCMDC-124854]  2.854%
44. CCNc1cc(C(=O)N[C@@H](Cc2ccccc2)[C@H](O)CNC(C)CCCC(C)C)cc(N2CCCS2(=O)=O)c1 (stereo partly shown) [TCMDC-138825]  1.46%
45. CC(=O)Nc1ccc(CN2CCC(NC(=O)c3ccc(-c4cccc(OC(C)C)c4)s3)CC2)cc1 [TCMDC-134335]  1.059%
46. Cc1cc(=O)c2cc(Oc3ccc(OC(F)(F)F)cc3)ccc2[nH]1 [TCMDC-138906]  0.2157%
47. COc1ccc2ncc(C#N)c(CCN3CCC(NCc4ccc5c(c4)NC(=O)CO5)CC3)c2c1 [TCMDC-135645]  -0.6152%
48. Cc1nc(N)nc(N)c1-c1ccc(Cl)cc1 [TCMDC-138984]  -0.9845%
49. CC[C@H]1CN(C/C=C/c2ccc(OC)cc2)CC[C@H]1CCCc1ccnc2ccc(O)cc12 [TCMDC-140258]  -1.76%
50. Cc1[nH]c(C)c([N+](=O)[O-])c(=O)c1-c1ccc(Oc2ccc(OC(F)(F)F)cc2)cc1 [TCMDC-135555]  -1.899%
51. Cc1[nH]cc(Br)c(=O)c1-c1ccc(Oc2ccc(OC(F)(F)F)cc2)cc1 [TCMDC-136197]  -4.559%
52. Cc1cc(Nc2ccc(Oc3ccc(Cl)cc3)cc2)nc(N)n1 [TCMDC-138073]  -5.729%
53. CC(N)(Cc1ccc(O)cc1)c1nn[nH]n1 (stereo not shown) [TCMDC-131387]  -7.705%
54. O=C(Nc1cccc(-c2cc(-c3c(Cl)cccc3Cl)no2)c1)c1cncc(-c2cccs2)c1 [TCMDC-136736]  -10.57%
55. Cc1ccc(NC(=O)c2cccc(N3CCN(c4ccncc4)CC3)c2)cc1F [TCMDC-135124]  -11.57%
56. CC(C)[C@@H](C(=O)NCc1cccc(C(F)(F)F)c1)N1C(=O)CCC1C(=O)Nc1ccc([N+](=O)[O-])cc1 (stereo partly shown) [TCMDC-141408]  -12.94%
57. COc1cccc(CN2CCCC(COC(c3ccc(F)cc3)c3ccc(F)cc3)C2)c1O (stereo not shown) [TCMDC-136038]  -18.09%
58. Cc1[nH]c(C)c(Cc2ccc(Oc3ccc(OC(F)(F)F)cc3)cc2)c(=O)c1Br [TCMDC-134530]  -23.78%
59. CN(C)c1ccc(-c2ccc(C(=O)NC3CCN(Cc4cccc(C(F)(F)F)c4)CC3)s2)cc1 [TCMDC-134365]  -28.78%
60. CN(C)c1ccc(CN2CCC(NC(=O)c3ccc(-c4cccc(C(F)(F)F)c4)s3)CC2)cc1 [TCMDC-134325]  -44.98%
61. CCNc1cc(CCCC(=O)OCC)nc(Nc2ccc(C)cc2)n1 [TCMDC-134018]  -48.18%
62. CN(C)Cc1c(O)ccc2[nH]c(-c3ccc(OC(F)(F)F)cc3)nc12 [TCMDC-136529]  -83.05%
63. Cc1ccc(NC(=O)Nc2ccc(Cl)c(C(F)(F)F)c2)cc1-c1ccc(C(=O)Nc2ccncc2)cc1 [TCMDC-133700]  -87.03%
64. C[C@@H](N=C(Nc1ccc(C#N)cc1O)Nc1ccccc1Cl)c1ccc(Br)cc1 [TCMDC-140257]  -91.02%
